Measurements published in PubChem BioAssay (NCI).
This is part of a sample that, as a whole, favours compounds with a hit. Of some 83,000 tested, about 20% had one in any assay.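 Single-concentration screen, 48 h exposure, 96-well plates. Endpoint: percent growth. Below 10 = active.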 A number with no mark means an inactive call. Calls of active or inactive are those of the source.

Experiments:
Assay in all cases: NCI-60 one-dose screen, 48 h (100 = growth as untreated, 0 = no growth, -100 = all killed)
Settings in all cases: 10 µM unless noted
T-47D breast = tested on: T-47D breast
BT-549 breast = tested on: BT-549 breast
MDA-MB-435 melanoma = tested on: MDA-MB-435 melanoma
SW-620 colon = tested on: SW-620 colon
MCF7 breast = tested on: MCF7 breast
HCT-116 colon = tested on: HCT-116 colon
HCC-2998 colon = tested on: HCC-2998 colon
KM12 colon = tested on: KM12 colon
MDA-MB-468 breast = tested on: MDA-MB-468 breast

`O=C(CSc1nnc(-c2ccc(-c3nc4ccccc4[nH]3)cc2)o1)Nc1ccccc1` gave a growth (T-47D breast) of 109%, a growth (BT-549 breast) of 98.7% and a growth (MDA-MB-435 melanoma) of 85.6%. The growth (SW-620 colon) was 19.9%, the growth (MCF7 breast) was 72.7% and the growth (HCT-116 colon) was 50.8%. The growth (HCC-2998 colon) was 92.3%, the growth (KM12 colon) was 70.1% and the growth (MDA-MB-468 breast) was 92.9%.
Work on `COc1ccc(-c2cc(C(=O)N=Nc3c(O)[nH]c4ccc(Cl)cc34)c3ccccc3n2)cc1OC` yielded a growth (T-47D breast) of 106%, a growth (BT-549 breast) of 113% and a growth (MDA-MB-435 melanoma) of 119%. It also gave a growth (SW-620 colon) of 103%, a growth (MCF7 breast) of 87.8% and a growth (HCT-116 colon) of 101%. For the same molecule, the growth (HCC-2998 colon) was 109% and the growth (KM12 colon) was 101%.
With `O=C(N/N=C/c1ccoc1)c1[nH]c2ccc(Br)cc2c1-c1ccccc1` the growth (T-47D breast) was -74.7% (active), the growth (BT-549 breast) was -90.3% (active) and the growth (MDA-MB-435 melanoma) was -96% (active). For the same molecule, the growth (SW-620 colon) was -83.6% (active), the growth (MCF7 breast) was -70.3% (active) and the growth (HCT-116 colon) was -75.8% (active). For the same molecule, the growth (HCC-2998 colon) was -100% (active), the growth (KM12 colon) was -25.4% (active) and the growth (MDA-MB-468 breast) was -88.5% (active).
With `O=C(N/N=C/c1ccc(Cl)o1)c1[nH]c2ccc(Br)cc2c1-c1ccccc1` the growth (T-47D breast) was 29.8%, the growth (BT-549 breast) was -25.9% (active) and the growth (MDA-MB-435 melanoma) was -47.9% (active). For the same molecule, the growth (SW-620 colon) was -29.6% (active), the growth (MCF7 breast) was 1.67% (active) and the growth (HCT-116 colon) was -56.1% (active). The growth (HCC-2998 colon) was -26% (active), the growth (KM12 colon) was 2.65% (active) and the growth (MDA-MB-468 breast) was -9.32% (active).
`C[C@H](NC(=O)c1ccc2c(-c3ccc(C(F)(F)F)cc3)cccc2c1)c1ccccn1` showed a growth (T-47D breast) of 18%, a growth (BT-549 breast) of 54.3% and a growth (MDA-MB-435 melanoma) of 56%. For the same molecule, the growth (SW-620 colon) was 68.1%, the growth (MCF7 breast) was 26% and the growth (HCT-116 colon) was 35.4%. For the same molecule, the growth (HCC-2998 colon) was 49.9%, the growth (KM12 colon) was 47.5% and the growth (MDA-MB-468 breast) was 7.67% (active).
`Cn1cc(-c2cc(N)n3nc(-c4c[nH]c5ccccc45)cc3n2)c2cc(F)ccc21` was tested, and the growth (T-47D breast) was 15.8%, the growth (BT-549 breast) was 98.3% and the growth (MDA-MB-435 melanoma) was 14.6%. The growth (SW-620 colon) was -76.8% (active), the growth (MCF7 breast) was -7.62% (active) and the growth (HCT-116 colon) was -71.3% (active). For the same molecule, the growth (HCC-2998 colon) was -65.5% (active), the growth (KM12 colon) was -33.9% (active) and the growth (MDA-MB-468 breast) was 8.2% (active).
Work on `COc1ccc([C@H]2C(C(=O)c3ccc(Cl)cc3)C3(N[C@@H]2c2ccccc2)C(=O)Nc2ccccc23)cc1` (stereo not given in full) yielded a growth (T-47D breast) of 16.8%, a growth (BT-549 breast) of 84.3% and a growth (MDA-MB-435 melanoma) of 23.4%. The growth (SW-620 colon) was 34.7%, the growth (MCF7 breast) was 7.51% (active) and the growth (HCT-116 colon) was 26.1%. It also gave a growth (HCC-2998 colon) of 13.7%, a growth (KM12 colon) of 15.5% and a growth (MDA-MB-468 breast) of 28.5%.
`COC(=O)c1cc(C(C)=O)n2c3ccccc3c3ccccc3c12` gave a growth (T-47D breast) of 54.6%, a growth (BT-549 breast) of 38.5% and a growth (MDA-MB-435 melanoma) of 93%. It also gave a growth (SW-620 colon) of 89.3%, a growth (MCF7 breast) of 59.6% and a growth (HCT-116 colon) of 50.3%. The growth (HCC-2998 colon) was 91.4%, the growth (KM12 colon) was 86% and the growth (MDA-MB-468 breast) was 65.8%.
With `COc1ccc(C2=Nc3c(N)nc(N)nc3NC(c3ccc(Oc4nc(Nc5ccc(F)cc5)nc(N(C)C)n4)c(OC)c3)C2)cc1` (stereo not given) the growth (T-47D breast) was 70.3%, the growth (BT-549 breast) was 66.2% and the growth (MDA-MB-435 melanoma) was 81.9%. The growth (SW-620 colon) was 76.6%, the growth (MCF7 breast) was 38.8% and the growth (HCT-116 colon) was 44.2%. The growth (HCC-2998 colon) was 80.1%, the growth (KM12 colon) was 74.9% and the growth (MDA-MB-468 breast) was 8.9% (active).
For `COc1ccc(CCC2NCCc3c(Br)c4c(c(OC)c32)OCO4)cc1` (stereo not given), the growth (T-47D breast) was 31.2%, the growth (BT-549 breast) was -19% (active) and the growth (MDA-MB-435 melanoma) was -64.5% (active). For the same molecule, the growth (SW-620 colon) was 2.69% (active), the growth (MCF7 breast) was 3.82% (active) and the growth (HCT-116 colon) was 4.11% (active). The growth (HCC-2998 colon) was -23.2% (active), the growth (KM12 colon) was 3.9% (active) and the growth (MDA-MB-468 breast) was -18.1% (active).
In the case of `CN1CCc2c(sc3ncnc(N/N=C/c4cccc(Cl)c4Cl)c23)C1`, the growth (T-47D breast) is reported as -6.02% (active), the growth (BT-549 breast) is reported as 63.3% and the growth (MDA-MB-435 melanoma) is reported as 39.3%. The growth (SW-620 colon) was -36.9% (active), the growth (MCF7 breast) was -39.1% (active) and the growth (HCT-116 colon) was -82.8% (active). The growth (HCC-2998 colon) was 6.03% (active), the growth (KM12 colon) was 88% and the growth (MDA-MB-468 breast) was 33.2%.
`Cc1cccc(C)c1Nc1nnc(-c2c[nH]c3ccccc23)o1` showed a growth (T-47D breast) of 87.1%, a growth (BT-549 breast) of 105% and a growth (MDA-MB-435 melanoma) of 103%. It also gave a growth (SW-620 colon) of 99.5%, a growth (MCF7 breast) of 83.4% and a growth (HCT-116 colon) of 100%. It also gave a growth (HCC-2998 colon) of 119%, a growth (KM12 colon) of 102% and a growth (MDA-MB-468 breast) of 93.2%.
For `O=C(NNC(=S)NC(=O)c1ccccc1)c1ccc(OCc2nc3ccc(Cl)cc3[nH]2)cc1`, the growth (T-47D breast) was 10.2%, the growth (BT-549 breast) was -51.8% (active) and the growth (MDA-MB-435 melanoma) was -51.2% (active). The growth (SW-620 colon) was 19.8%, the growth (MCF7 breast) was 3.67% (active) and the growth (HCT-116 colon) was -34.6% (active). For the same molecule, the growth (HCC-2998 colon) was -80.3% (active), the growth (KM12 colon) was -3.11% (active) and the growth (MDA-MB-468 breast) was -41% (active).
With `COC(=O)CSC1=C(C)C(=O)C(OC)=C(OC)C1=O` the growth (T-47D breast) was 36.2%, the growth (BT-549 breast) was 79% and the growth (MDA-MB-435 melanoma) was 89.2%. It also gave a growth (SW-620 colon) of 84.5%, a growth (MCF7 breast) of 86.6% and a growth (HCT-116 colon) of 29.6%. The growth (HCC-2998 colon) was 120%, the growth (KM12 colon) was 93.5% and the growth (MDA-MB-468 breast) was 52%.
